These results are taken from PubChem BioAssay (NCATS).

Each structure is given as a SMILES string. Results with a measured potency or affinity are listed apart. Calls of active or inactive are those of the source. Calls come from the whole dose curve.

For this assay the following is noted: Ebola virus entry assay, green fluorescence channel.
Turning to `CC[C@H]1OC(=O)[C@H](C)[C@@H](O[C@H]2C[C@@](C)(OC)[C@@H](O)[C@H](C)O2)C(C)[C@@H](O[C@@H]2O[C@H](C)C[C@H](N(C)C)[C@@H]2O)[C@](C)(OC)C[C@@H](C)C(=O)[C@H](C)[C@@H](O)[C@]1(C)O` (stereo partly drawn), the molecule was called inactive.
With `CN(C)CCOc1ccc(/C(=C(/CCCl)c2ccccc2)c2ccccc2)cc1` the entry was “inactive”.
For `CO/N=C(\C(=O)N[C@@H]1C(=O)N2C(C(=O)O)=CCS[C@H]12)c1csc(N)n1`, the molecule was classed as inactive.
With `Nc1nc2ccc(OC(F)(F)F)cc2s1` the entry was “inactive”; with `C=CC(N)CCC(=O)O` (stereo not drawn), “inactive”.
With `C[C@]1(O)CC[C@H]2[C@@H]3CCC4=CC(=O)CC[C@]4(C)[C@@]3(F)[C@@H](O)C[C@@]21C` the entry was “inactive”; with `CC(C)[C@H]1C(=O)N2CCC[C@H]2[C@]2(O)O[C@](NC(=O)[C@@H]3C[C@@H]4c5cccc6[nH]cc(c56)C[C@H]4N(C)C3)(C(C)C)C(=O)N12`, “inactive”.
With `CN[C@@H]1[C@H](O[C@H]2[C@H](O[C@H]3[C@H](O)[C@@H](O)[C@H](N=C(N)N)[C@@H](O)[C@@H]3N=C(N)N)O[C@@H](C)[C@]2(O)C=O)O[C@@H](CO)[C@H](O)[C@H]1O` the entry was “inactive”.
Consider `Nc1ccc(C(=O)O)c(O)c1`, for which the call was inactive.
With `CCC(=O)OC(OP(=O)(CCCCc1ccccc1)CC(=O)N1C[C@H](C2CCCCC2)C[C@H]1C(=O)O)C(C)C` (stereo partly drawn) the entry was “inactive”; with `CCC[C@@]1(CCc2ccccc2)CC(O)=C([C@H](CC)c2cccc(NS(=O)(=O)c3ccc(C(F)(F)F)cn3)c2)C(=O)O1`, “inactive”; with `CC(C)(C)NC(=O)[C@@H]1C[C@@H]2CCCC[C@@H]2CN1C[C@@H](O)[C@H](Cc1ccccc1)NC(=O)[C@H](CC(N)=O)NC(=O)c1ccc2ccccc2n1`, “inactive”.
With `COc1cc([C@@H]2c3cc4c(cc3[C@@H](O[C@@H]3O[C@@H]5CO[C@@H](c6cccs6)O[C@@H]5[C@H](O)[C@@H]3O)[C@H]3COC(=O)[C@H]23)OCO4)cc(OC)c1O` the entry was “inactive”; with `CCOC(=O)[C@H](CCc1ccccc1)N[C@H]1CCCN2CCC[C@@H](C(=O)O)N2C1=O`, “inactive”; with `Cn1nnc2c(C(N)=O)ncn2c1=O`, “inactive”.
With `CN1CCN2c3ncccc3Cc3ccccc3C2C1` (stereo not drawn) the entry was “inactive”; with `O=C1Nc2ccc(Cl)cc2C(c2ccccc2Cl)=NC1O` (stereo not drawn), “inactive”.
As to `CN[C@@H]1CCc2[nH]c3ccc(C(N)=O)cc3c2C1`, the molecule was classed as inactive.
Regarding `CC(C)C[C@H]1C(=O)N2CCC[C@H]2[C@]2(O)O[C@](NC(=O)[C@@H]3C=C4c5cccc6[nH]c(Br)c(c56)C[C@H]4N(C)C3)(C(C)C)C(=O)N12`, the molecule was called inactive.
The same measure for `Cc1nnc2n1-c1ccc(Cl)cc1C(c1ccccc1)=NC2`: “inactive”; for `CO[C@@H]1[C@@H](O[C@@H]2O[C@H](C)[C@@H](O[C@H]3C[C@@](C)(O)[C@@H](O)[C@H](C)O3)[C@H](N(C)C)[C@H]2O)[C@@H](CC=O)C[C@@H](C)[C@@H](O[C@@H]2CC[C@H](N(C)C)[C@@H](C)O2)/C=C/C=C/C[C@@H](C)OC(=O)C[C@H]1O`: “inactive”; for `CN1[C@@H]2CC[C@H]1CC(OC(c1ccccc1)c1ccccc1)C2` (stereo partly drawn): “inactive”.
Take `CN[C@H](CC(C)C)C(=O)N[C@H]1C(=O)N[C@@H](CC(N)=O)C(=O)N[C@H]2C(=O)N[C@H]3C(=O)N[C@H](C(=O)N[C@@H](C(=O)O)c4cc(O)cc(O)c4-c4cc3ccc4O)[C@H](O)c3ccc(c(Cl)c3)Oc3cc2cc(c3O[C@@H]2O[C@H](CO)[C@@H](O)[C@H](O)[C@H]2O[C@H]2C[C@](C)(N)C(O)[C@H](C)O2)Oc2ccc(cc2Cl)[C@H]1O` (stereo partly drawn): the outcome was inactive.
